The values that follow come from the supplement of paper PMC10503962.

Structures are written as SMILES.

This assay concerns Trichuris muris adult worms. Briefly: mean motility score (Paragon pixel variance) of adult worms (arbitrary units); higher = more motile worms, i.e. less anthelmintic effect; extreme values may be limits of the assay. As to conditions: 100 µM; 24 h. The protocol:
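Primary ex vivo screen of 409 approved drugs against adult Trichuris muris worms: one worm per well in RPMI-1640 with penicillin/streptomycin, 100 µM drug in 1% DMSO, 37 °C, 5% CO2 for 24 h. Motility was recorded with INVAPP (200-frame movies) and scored with the Paragon pixel-variance algorithm. Values are means of triplicate wells run on three occasions; levamisole was the positive control and DMSO the negative control.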
With `CCN[C@H]1C[C@H](C)S(=O)(=O)c2sc(S(N)(=O)=O)cc21` [dorzolamide], the mean motility score was 2540. The molecule `COC(=O)C1=C(C)NC(C)=C(C(=O)OCCN2CCN(C(c3ccccc3)c3ccccc3)CC2)C1c1cccc([N+](=O)[O-])c1.Cl` (stereo not given) [manidipine hydrochloride] displayed a mean motility score of 1540.

Take `CCN(Cc1ccncc1)C(=O)C(CO)c1ccccc1` (stereo not given) [tropicamide]: the mean motility score stood at 2030. Consider `CC(N/C(=N/C#N)Nc1ccncc1)C(C)(C)C.O` (stereo not given) [pinacidil monohydrate], for which the mean motility score is 2490. The molecule `Nc1ccc(S(=O)(=O)NC(=O)c2ccccc2)cc1` [sulfabenzamide] had a mean motility score of 4050. Take `COc1ccc(-c2ccc3cc(C(=O)O)ccc3c2)cc1C12CC3CC(CC(C3)C1)C2` [adapalene]: the mean motility score came out at 3410. Consider `C[C@H]1O[C@@H](n2cc(F)c(=O)[nH]c2=O)[C@H](O)[C@@H]1O` [doxifluridine], for which the mean motility score was determined as 2010. The molecule `O=C(c1ccc(F)cc1)C1CCN(CCn2c(=O)[nH]c3ccccc3c2=O)CC1` [ketanserin] had a mean motility score of 3020. On to `NCCS(=O)(=O)O` [taurine], for which the mean motility score came to 1780.

Take `CN(Cc1cnc2nc(N)nc(N)c2n1)c1ccc(C(=O)N[C@@H](CCC(=O)O)C(=O)O)cc1` [methotrexate]: the mean motility score amounted to 3700. In turn, `C[C@H](CS)C(=O)N1CCC[C@H]1C(=O)O` [captopril] came in with a mean motility score of 3330. As for `Cc1c(C)c2c(c(C)c1O)CC[C@@](C)(CCC[C@H](C)CCC[C@H](C)CCCC(C)C)O2` [vitamin E], the mean motility score was found to be 2950. In turn, `Cc1oncc1C(=O)Nc1ccc(C(F)(F)F)cc1` [leflunomide] gave a mean motility score of 2250.

Molecule `CNC(=O)c1ccccc1Sc1ccc2c(/C=C/c3ccccn3)n[nH]c2c1` [axitinib] showed a mean motility score of 2490. Next, `Cc1c(C(=O)NN2CCCCC2)nn(-c2ccc(Cl)cc2Cl)c1-c1ccc(Cl)cc1` [rimonabant]: 2060. Consider `Cc1cc(C(C)(C)C)cc(C)c1C=C1NCCN1` [xylometazoline], for which the mean motility score was 3760. For `Nc1nnc(-c2cccc(Cl)c2Cl)c(N)n1` [lamotrigine], the mean motility score was determined as 2280. In the case of `CC[N+](C)(C)c1cccc(O)c1.[Cl-]` [edrophonium chloride], the mean motility score came to 2890. Next, `Nc1cc(-c2ccncc2)cnc1O` [inamrinone]: 3880; `NS(=O)(=O)c1cc2c(cc1Cl)NCNS2(=O)=O` [hydrochlorothiazide]: 3580. In turn, `C[C@@H](Oc1cc(-c2cnn(C3CCNCC3)c2)cnc1N)c1c(Cl)ccc(F)c1Cl` [crizotinib] had a mean motility score of 284. Take `Cc1cc2c(s1)Nc1ccccc1N=C2N1CCN(C)CC1` [olanzapine]: the mean motility score worked out at 454. In turn, `CN1CCC(=C2c3ccccc3CC(=O)c3sccc32)CC1` [ketotifen] displayed a mean motility score of 2220. Next, `CC1(C)NC(=O)N(c2ccc([N+](=O)[O-])c(C(F)(F)F)c2)C1=O` [nilutamide]: 1900; `CC(C)N=c1cc2n(-c3ccc(Cl)cc3)c3ccccc3nc-2cc1Nc1ccc(Cl)cc1` [clofazimine]: 3290; `O=C(O)/C=C/C(=O)O.OCCOCCN1CCN(C2=Nc3ccccc3Sc3ccccc32)CC1.OCCOCCN1CCN(C2=Nc3ccccc3Sc3ccccc32)CC1` [quetiapine fumarate]: 3120. The molecule `C[C@H](O)C(=O)Nc1c(I)c(C(=O)NC(CO)CO)c(I)c(C(=O)NC(CO)CO)c1I` [iopamidol] returned a mean motility score of 2190. Molecule `Oc1ncc(F)c(O)n1` [fluorouracil] had a mean motility score of 3090. In turn, `CCN(CC)CCOC(=O)c1ccc(N)cc1.Cl` [procaine hydrochloride] had a mean motility score of 3750. The molecule `N[C@@H](Cc1c[nH]c2ccc(O)cc12)C(=O)O` [oxitriptan] registered a mean motility score of 3310. On to `CC[C@H](C)C(=O)O[C@H]1C[C@@H](C)C=C2C=C[C@H](C)[C@H](CC[C@@H]3C[C@@H](O)CC(=O)O3)[C@H]21` [lovastatin], for which the mean motility score was 96.7.

On to `CN1CCCC(n2nc(Cc3ccc(Cl)cc3)c3ccccc3c2=O)CC1.Cl` (stereo not given) [azelastine hydrochloride], for which the mean motility score was 396. `NNc1nncc2ccccc12` [hydralazine]: the mean motility score was determined as 1960. `O=C(O)Cc1ccc(-c2ccccc2)cc1` [felbinac] came in with a mean motility score of 3440. Next, `c1ccc2c(CC3=NCCN3)cccc2c1` [naphazoline]: 4300; `CC(C)NCC(O)COc1cccc2[nH]ccc12` (stereo not given) [pindolol]: 4670; `Cc1c(N(C)C)c(=O)n(-c2ccccc2)n1C` [aminopyrine]: 2250. Next, `CCCCCCCCCCC[C@@H](C[C@@H]1OC(=O)[C@H]1CCCCCC)OC(=O)[C@H](CC(C)C)NC=O` [orlistat]: 3180. Consider `CCN1CC(CCN2CCOCC2)C(c2ccccc2)(c2ccccc2)C1=O.Cl` (stereo not given) [doxapram hydrochloride], for which the mean motility score is 1820. `C[C@]12C=CC(=O)C=C1CC[C@@H]1[C@@H]2[C@@H](O)C[C@@]2(C)[C@H]1CC[C@]2(O)C(=O)CO` [prednisolone] registered a mean motility score of 659.
